JMJD2E inh: inhibitors of human JMJD2E histone demethylase; B2RXH2; JMJD2E catalytic domain, FDH-coupled NADH fluorescence (FDH is formaldehyde dehydrogenase); Potency, µM (series often up to 57.1 µM), usual class: inhibitors; 230,000 tested, 1.6% active; AID 2147; active means well fitted inhibition curve with a large enough effect, not every such curve was filed as active; inconclusive means small, poorly fitted or top-dose-only effect, or another doubt; inactive means no such curve, though single readings can be large or run the other way; further: nearly all actives have a fitted effect of over 50% in size
HP1b binding inh: blocks HP1-beta chromodomain binding to methylated histone tails; AlphaScreen HP1-beta / biotin-H3K9me3 peptide binding; Potency, µM (highest dose often 114 µM), usual class: inhibitors; 390,000 tested, 0.56% active; further: nearly all actives have a fitted effect of over 70% in size
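Compound inhibition of the preformed complex between 50 nM HP1-beta and 50 nM biotinylated H3K9me3 peptide was read by AlphaScreen. Buffer was PBS pH 7.4 with 0.01% Tween-20. Incubations ran 30 min at room temperature, with 10 ug/mL donor/acceptor beads.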
BAZ2B inh: inhibitors of human BAZ2B bromodomain; Q9UIF8; AlphaScreen BAZ2B-H3K14Ac peptide displacement; 360,000 tested, 4.4% active; AID 504333; Potency, µM (series often up to 114 µM), actives largely listed as inhibitors; further: nearly all actives have a fitted effect of over 60% in size
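Compounds, titrated to a top concentration of 110 uM, were incubated 30 min at room temperature with preformed BAZ2B/acetyl-K14 H3 peptide complex (50 nM each). Proximity signal was measured by AlphaScreen after 20 min with beads.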
L3MBTL1 inh: L3MBTL1 (human) inhibition; Q9Y468; AlphaScreen L3MBTL1–H3K9me1 peptide binding; Potency, µM (titrated, usually from 57.1 µM), actives largely listed as inhibitors; 230,000 tested, 0.66% active; further: nearly all actives have a fitted effect of over 60% in size
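L3MBTL1 50 nM + b-AHA-H3(1-15)K9me1 75 nM, 30 min RT; compound added, 30 min RT; streptavidin donor/Ni-chelate acceptor beads 10 ug/mL each final, 30 min RT dark; AlphaScreen read.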
PI5P4Ka inh: blocks human PI5P4K alpha kinase activity; 330,000 tested, 1.2% active; max response, %; PI5P4Kalpha enzyme, ADP-Glo luminescence, 60 min; active compounds read low; P48426; active means max response of -50% or lower; inconclusive means between -30% and -50%; inactive means -30% or higher; further: value at the top dose of about 77 µM
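Controls without substrate or without enzyme flank wells where PI5P4Kalpha converts substrate using 5 microM ATP (final). Incubation lasts 60 minutes at room temperature; ADP formed is read by ADP-Glo luminescence.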
JMJD2A Tudor: inhibitors of human JMJD2A Tudor domain; O75164; AlphaScreen JMJD2A-Tudor / H3K4me3 peptide binding; Potency, µM (top dose mostly 114 µM), hits mostly inhibitors; 390,000 tested, 4.4% active; AID 504339; further: nearly all actives have a fitted effect of over 50% in size
Numbers stand for hits; . = inactive; ? = inconclusive; / = no result given; ! = a repeat was not active; [ ] = another dose, or the depositor's remark. The list is not random: actives were taken first. Their share in the collection is about 5.7%. Unless noted, the call rests on the fitted dose curve; in most records, active means well fitted inhibition curve with a large enough effect; inconclusive means small, poorly fitted or top-dose-only effect; inactive means no such curve, though single readings can be large or run the other way.

SMILES | JMJD2E inh | HP1b binding inh | BAZ2B inh | L3MBTL1 inh | PI5P4Ka inh | JMJD2A Tudor
COc1ccc(OC)c(C2/C(=C(/O)c3cnn(-c4ccccc4)c3C)C(=O)C(=O)N2CCN(C)C)c1 (configuration not stated) | ? | . | 50µM | / | ? | .
COc1cc(NC(=O)CCS(=O)(=O)c2ccc3c(c2)n(C)c(=O)c(=O)n3C)cc(OC)c1 | / | . | . | . | . | .
O=C(O)CSc1c2c(nc3cc(C(=O)Nc4cccc(C(F)(F)F)c4)ccc13)CCC2 | / | . | 70.8µM | / | ? | 79.4µM
CC(=O)Nc1ccc(S(=O)(=O)Nc2nc3ccccc3nc2N2CCOCC2)cc1 | / | . | / | . | . | .
CC1CCCCN1Cc1ccc(N(C)C)cc1 (configuration not stated) | ? | . | . | . | / | .
CCOc1ccccc1CN1CCC(O)CC1 | . | ? | ? | / | / | 5.6µM
O=C(CNC(=O)c1cccs1)Nc1ncccc1O | / | . | 56µM | . | . | .
CC(C)N1CCC(N2CCN(C3CCCC3)CC2CCO)CC1 (configuration not stated) | . | . | . | . | . | .[11.4 µM]
C/C(=N\Nc1ccc(Cl)c(C(=O)O)c1)c1cc2ccccc2o1 | . | . | ? | . | . | .
CN(C)c1ccc(NC(=O)CN2C(=O)c3ccccc3Sc3ccc(C(=O)N4CCCC4)cc32)cc1 | / | . | ? | / | / | ?
CC(c1ccco1)N(C(=O)c1ccccc1NS(=O)(=O)c1cc([N+](=O)[O-])ccc1Cl)c1ccccn1 (configuration not stated) | . | . | 79µM | . | . | 25µM
Fc1ccc(NC(=S)NN=Cc2ccccc2Cl)cc1 | / | . | / | / | . | .
COc1ccc(N2CCN(c3oc(COc4ccc(Cl)cc4)nc3C#N)CC2)cc1 | . | ? | 3.5µM | ? | . | ?
COc1ccccc1N1CCN(CC(=O)c2ccc(F)cc2)CC1 | / | ? | 56µM | . | . | 14µM
CCn1c(C)c(C)c2cc(C(=O)NCCCN3CCCCC3)ccc21 | / | . | 40µM! | / | . | ?
COc1cc(OC)c2c(C)cc(=O)oc2c1C(CCN1CCOCC1)c1ccc(N(C)C)cc1 (configuration not stated) | ? | ? | 40µM | / | . | 50µM
Cc1cc(=O)n(Cc2ccc(F)cc2Cl)c2c1c(C)nn2C | / | . | . | / | / | .
CCC(C)NC(=O)c1ccc2nc(-c3cccs3)c(-c3cccs3)nc2c1 (configuration not stated) | / | . | / | / | / | .
Cc1cc(C(=S)N2CCOCC2)c(C)n1-c1ccc(F)cc1 | . | . | 45µM | . | . | .
c1ccc(OCc2nc3ccccc3s2)cc1 | . | . | . | . | / | .
COc1ccccc1C(=O)Nc1ccccc1OCc1cc(=O)n2cc(C)sc2n1 | / | . | . | / | / | .
COc1ccc(-n2nc(C(=O)N3CCCCC3)c3c4ccccc4n(C)c3c2=O)cc1Cl | / | . | / | / | / | .
Cc1ccc(C)c(S(=O)(=O)N2CCN(C(=O)/C=C/c3ccco3)CC2)c1 | / | ? | ? | ? | -61.1 | 44.7µM
COc1ccc2cc(CNc3ccccc3)c(=O)n(CC(=O)Nc3ccc(C)cc3C)c2c1 | / | . | . | / | / | .
COc1ccc(OC)c(CCNC(=O)CCn2c(=O)c3cccn3c3cccnc32)c1 | / | . | . | / | / | .
SMILES | JMJD2E inh | HP1b binding inh | BAZ2B inh | L3MBTL1 inh | PI5P4Ka inh | JMJD2A Tudor
O=C(CCCN1C(=O)/C(=C/c2ccccc2Cl)SC1=S)N1CCOCC1 | / | . | 79µM | / | . | 22µM
C#CCOCCOCCOCCNc1nc(N2CCN(C(=O)[C@H](CC(N)=O)n3cc([C@@H](N)C(C)C)nn3)CC2)nc(N2CCN(C(=O)[C@H](CC(N)=O)n3cc([C@@H](N)C(C)C)nn3)CC2)n1 | / | . | / | . | . | 25µM
Cc1cccc(N=Nc2ccc(O)c3ncccc23)c1 | . | ? | 8.91µM | 20µM | . | 31.6µM
O=C1C(NS(=O)(=O)c2cccs2)=C(N2CCN(Cc3ccccc3)CC2)C(=O)c2ccccc21 | . | 15.8µM | 12.6µM | ? | . | 14.1µM
COc1cc(CN2CCN(C(=O)c3cccc4ccccc34)CC2)cc(OC)c1OC | / | ? | 56µM | . | . | 20µM
Cc1ccc(C)n1-c1nc(=S)[nH][nH]1 | ? | 16µM | ? | / | / | 3.2µM
COc1ccc(OC)c(C(=O)NC2CC(C)(C)Cc3c2cnn3-c2ccccc2)c1 (configuration not stated) | / | . | 71µM | / | . | .
NNC(=S)Nc1cccc(-c2n[nH]c(=S)o2)c1 | ? | . | . | / | -76 | ?
COc1ccc(Nc2c(-c3ccc(Cl)cc3)nc3cnccn23)cc1OC | / | . | 45µM | / | / | 56µM
COc1ccc(/C=C2\C(=O)ON=C2c2ccccc2)cc1 | / | . | ? | / | -53 | 35µM
O=C(NNC(=O)c1ccccc1-c1ccccc1C(=O)O)c1ccccc1 | . | . | . | . | . | .
O=C(Nc1ncccc1O)c1ccc2c(c1)OCO2 | / | . | ? | . | . | 18µM
CCOC(=O)c1cc(C)n(CCc2ccccc2)c1C | . | . | . | . | . | .
CN1CCN(CCCN2c3ccccc3Sc3ccc(Cl)cc32)CC1 | ? | ? | 20µM | ? | . | 45µM
NC(=O)Nc1ccc(C(=O)OCC(=O)N2CCc3ccccc3C2)cc1 | / | . | . | . | . | .
COc1cc2c(cc1OC)CN(c1ccc([N+](=O)[O-])cc1Cl)CC2 | . | . | ? | . | . | ?
COc1ccc(C2CC(c3ccccc3)Oc3cc(OC)c(OC)c(OC)c32)cc1 (configuration not stated) | / | . | / | / | / | .
CCCC[C@@H]1CCCO[C@@](C(=O)NCc2ccccc2)(C(F)(F)F)C1 | / | . | / | / | / | .
Nc1nc(N)c(N=Nc2ccc(SCC(=O)O)cc2)c(=O)[nH]1 | ? | . | ? | . | -64 | .
O=C(Nc1ccc(Nc2ccncc2)cc1)c1ccc(Nc2ccnc3ccc([N+](=O)[O-])cc23)cc1 | . | . | . | . | ? | 100µM
CCOC(=O)c1c(NC(=O)C(=O)N/N=C/c2ccccc2O)sc2c1CCCCC2 | 32µM | . | . | . | . | .
CC[C@H](C)/C=C/C1=CC2=C(Cl)C(=O)[C@@]3(C)OC(=O)C(C(=O)[C@H](C)[C@@H](C)O)=C3C2=CO1 | / | ? | / | / | -81 | 56µM
CC(=O)NC(c1cccc(F)c1)c1nc(-c2cnn(C)c2)cs1 (configuration not stated) | / | / | / | / | . | /

High-throughput results: PubChem BioAssay, National Center for Advancing Translational Sciences (NCATS)
